Data taken from PubChem BioAssay (NCATS).
Where “and” joins values, the source holds several entries; their conditions need not be identical. Equal values may be shown once. Inconclusive results are not listed. Where a call stands in place of a potency, no number is given. Where a structure was tested more than once in an assay, its records may differ in their call. Calls of active or inactive are those of the source. Unless noted, calls follow the shape of the full dose curve.

What was measured:
[1] = molecular target: Estrogen receptor (Homo sapiens) (UniProt P03372); experiment: qHTS assay for small molecule antagonists of estrogen receptor alpha signaling (AID 588513; active = well fitted curve in the direction sought with a large enough effect in the signal ratio, with a control signal flat, not every such curve was filed as active; the % refers to the signal ratio)
Outline: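 ER-alpha-UAS-bla GripTite HEK 293 cells in 2% charcoal/dextran-treated FBS medium; compounds titrated (1:2, duplicate), then stimulated with 0.5 nM 17-beta-estradiol for 18 h at 37C. CCF4 beta-lactamase fluorescence; Hill-fit IC50 and efficacy.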

[2] = molecular target: Peroxisome proliferator-activated receptor gamma (Homo sapiens) (UniProt P37231); experiment: qHTS assay for small molecule antagonists of peroxisome proliferator-activated receptor gamma signaling (AID 588537; active = well fitted inhibition curve with a large enough effect in the signal ratio, with a control signal flat, not every such curve was filed as active; the % refers to the signal ratio; also: potency is read from the fitted curve at half-maximal effect)
Outline: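 PPAR-gamma-UAS-bla HEK293 cells (3000/well, 1% charcoal/dextran-stripped FBS) were preincubated 6-6.5 h at 37 C, given titrated compounds, then stimulated with 50 nM rosiglitazone for 16 h. Beta-lactamase activity was read with CCF4 dye; IC50 came from Hill fits.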

[3] = molecular target: Vitamin D3 receptor (Homo sapiens) (UniProt P11473); experiment: qHTS assay for small molecule antagonists of vitamin D receptor signaling (AID 588541);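 also: receptor activated by calcitriol during compound treatment; series mostly up to about 77 µM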
Outline: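 VDR-UAS-bla HEK293T cells (2000/well, 2% charcoal-stripped FBS) were treated with titrated compounds plus 1-alpha,25-dihydroxyvitamin D3 (50 nM or 3 nM final) for 16 h at 37 C. CCF4 beta-lactamase fluorescence was read; Hill fits gave IC50.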

[4] = molecular target: Vitamin D3 receptor (Homo sapiens) (UniProt P11473); experiment: qHTS assay for small molecule agonists of vitamin D receptor signaling (AID 588543)
Outline: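 VDR-UAS-bla HEK293T cells, 2000/well, 2% charcoal-stripped FBS; compound titration 16 h at 37 C; CCF4 beta-lactamase ratio read. Normalized to 50 nM 1-alpha,25-dihydroxyvitamin D3 (100%) and DMSO; Hill fit gives EC50, efficacy.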

[5] = qHTS assay for small molecule agonists of retinoid X receptor alpha signaling (AID 588544); conditions: HEK293T RXRa-UAS-bla, beta-lactamase reporter, 18 h; 530 nm emission
[6] = molecular target: Retinoic acid receptor RXR-alpha (Homo sapiens) (UniProt P19793); experiment: as above
[7] = molecular target: Thyroid hormone receptor beta (Homo sapiens) (UniProt P10828); experiment: qHTS assay for small molecule agonists of thyroid hormone receptor beta signaling (AID 588545)
Outline: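 Agonist activity was read as beta-lactamase CCF4 fluorescence (405 ex, 460/530 em), scaled between DMSO (0%) and 10 nM T3 (100%), then Hill-fitted for EC50 and efficacy. HEK 293 TR-UAS-bla cells in 2% charcoal/dextran FBS medium were exposed 18 h at 37 C.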

[8] = molecular target: Estrogen receptor (Homo sapiens) (UniProt P03372); experiment: qHTS assay for small molecule agonists of estrogen receptor alpha signaling (AID 588514); also: nearly all actives have a fitted effect of over 70% in size
Outline: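 ER-alpha-UAS-bla GripTite HEK 293 cells in medium with 2% charcoal/dextran-treated FBS were treated with compound titrations at 37 C for 18 hrs; beta-lactamase reporter read by CCF4 fluorescence after 2 hrs at RT.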

[9] = molecular target: Glucocorticoid receptor (Homo sapiens) (UniProt P04150); experiment: qHTS assay for small molecule agonists of glucocorticoid receptor signaling (AID 588532; active = well fitted curve in the direction sought with a large enough effect in the signal ratio, with a control signal flat; the % refers to the signal ratio); conditions: HeLa MMTV-bla, beta-lactamase ratio, agonist, 18 h; stronger effect = higher value; percent of dexamethasone control, DMSO zero
Outline: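 MMTV-bla HeLa, beta-lactamase reporter; medium with 1% charcoal/dextran-stripped FBS; cpds up to 92 uM, 18 h, 37 C; CCF4 readout 460/530 nm; Hill fit → EC50, efficacy vs 0.1 uM dexamethasone = 100%.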

[10] = molecular target: Glucocorticoid receptor (Homo sapiens) (UniProt P04150); experiment: qHTS assay for small molecule antagonists of glucocorticoid receptor signaling (AID 588533; active = well fitted inhibition curve with a large enough effect in the signal ratio, with a control signal flat, not every such curve was filed as active; the % refers to the signal ratio;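 also: cells stimulated with 2 nM dexamethasone as agonist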)
Outline: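 Antagonist-mode qHTS: compound titrations added to GRE-bla HeLa cells, then dexamethasone 2 nM final; 18 h, 37 C. CCF4 FRET fluorescence normalized to dexamethasone and DMSO; IC50 from Hill fit.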

[11] = molecular target: Peroxisome proliferator-activated receptor delta (Homo sapiens) (UniProt Q03181); experiment: qHTS assay for small molecule agonists of peroxisome proliferator-activated receptor delta signaling (AID 588534)
Outline: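 Cell-based beta-lactamase reporter assay run in agonist mode: cells seeded and incubated 5 hrs at 37 C, compounds added and incubated 18 hrs at 37 C. CCF4 dye fluorescence read after 2 hrs at RT; EC50 and efficacy from Hill fits.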

[12] = qHTS assay for small molecule antagonists of peroxisome proliferator-activated receptor delta signaling (AID 588535; active = well fitted inhibition curve with a large enough effect in the signal ratio, with a control signal flat, not every such curve was filed as active; the % refers to the signal ratio;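 as to max response: cells co-treated with a PPAR-delta agonist as stimulator during compound exposure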); conditions: HEK293T PPARd-UAS-bla, beta-lactamase FRET ratio, 18 h; 460 nm channel
Outline: (§1)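 GeneBLAzer PPAR-delta-UAS-bla HEK293T cells in medium with 2% charcoal/dextran FBS were preincubated 5 hrs at 37 C, then given compounds, incubated 18 hrs at 37 C, and read by CCF4 beta-lactamase fluorescence; IC50 from Hill fits.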

[13] = molecular target: Peroxisome proliferator-activated receptor delta (Homo sapiens) (UniProt Q03181); experiment: as above
Outline: as §1

[14] = molecular target: Peroxisome proliferator-activated receptor gamma (Homo sapiens) (UniProt P37231); experiment: qHTS assay for small molecule agonists of peroxisome proliferator-activated receptor gamma signaling (AID 588536; active = well fitted curve in the direction sought with a large enough effect in the signal ratio, with a control signal flat, not every such curve was filed as active; the % refers to the signal ratio)
Outline: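 Ratiometric blue/green fluorescence (405 nm excitation; 460 and 530 nm emission) from CCF4-loaded HEK293 reporter cells serves as signal. Exposure to test compounds lasts 16 h at 37 C in medium containing 1% charcoal/dextran-treated serum.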

[15] = molecular target: Bile acid receptor (Homo sapiens) (UniProt Q96RI1); experiment: qHTS assay for small molecule antagonists of farnesoid X receptor signaling (AID 588526)
Outline: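 Concentration-response titrations were fitted to the Hill equation for half-maximal inhibition and maximal response, with data normalised to 50 uM chenodeoxycholic acid and DMSO control wells. Cells: FXR-UAS-bla HEK293T, dialyzed FBS.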

[16] = molecular target: Androgen receptor (Homo sapiens) (UniProt P10275); experiment: qHTS assay for small molecule agonists of androgen receptor signaling (AID 588515; active = well fitted curve in the direction sought with a large enough effect in the signal ratio, with a control signal flat; the % refers to the signal ratio); conditions: AR-UAS-bla HEK293, beta-lactamase ratio, agonist 16 h; stronger effect = higher value
Outline: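 EC50 and efficacy came from Hill fits of titrations (up to 92 uM) normalized to 30 nM R1881 as 100% and DMSO as 0%. Compound exposure was 16 h at 37 C on AR-UAS-bla HEK293 cells, with a 405/460/530 nm CCF4 fluorescence read.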

Sequence of Glucocorticoid receptor (Homo sapiens) (P04150 whole entry, looked up): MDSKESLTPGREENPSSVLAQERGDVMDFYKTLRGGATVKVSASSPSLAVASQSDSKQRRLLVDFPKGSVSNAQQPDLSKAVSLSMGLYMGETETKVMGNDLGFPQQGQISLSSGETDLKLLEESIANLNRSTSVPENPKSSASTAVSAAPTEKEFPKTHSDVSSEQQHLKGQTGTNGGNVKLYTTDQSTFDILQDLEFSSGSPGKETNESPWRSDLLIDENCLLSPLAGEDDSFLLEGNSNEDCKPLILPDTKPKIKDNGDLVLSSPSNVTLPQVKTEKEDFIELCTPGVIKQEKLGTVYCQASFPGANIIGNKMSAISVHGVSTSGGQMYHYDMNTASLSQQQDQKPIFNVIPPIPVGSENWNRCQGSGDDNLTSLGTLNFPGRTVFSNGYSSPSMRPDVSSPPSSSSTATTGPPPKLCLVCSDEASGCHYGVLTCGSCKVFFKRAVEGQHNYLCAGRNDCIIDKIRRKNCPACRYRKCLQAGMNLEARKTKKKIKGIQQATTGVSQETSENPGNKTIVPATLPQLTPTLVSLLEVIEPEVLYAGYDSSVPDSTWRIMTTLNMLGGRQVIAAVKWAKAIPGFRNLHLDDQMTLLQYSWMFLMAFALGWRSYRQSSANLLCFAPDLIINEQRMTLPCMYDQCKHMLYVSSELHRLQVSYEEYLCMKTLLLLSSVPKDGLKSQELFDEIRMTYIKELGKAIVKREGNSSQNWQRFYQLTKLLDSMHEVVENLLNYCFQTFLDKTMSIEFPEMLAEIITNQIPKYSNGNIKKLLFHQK
Sequence of Retinoic acid receptor RXR-alpha (Homo sapiens) (P19793 whole entry, looked up): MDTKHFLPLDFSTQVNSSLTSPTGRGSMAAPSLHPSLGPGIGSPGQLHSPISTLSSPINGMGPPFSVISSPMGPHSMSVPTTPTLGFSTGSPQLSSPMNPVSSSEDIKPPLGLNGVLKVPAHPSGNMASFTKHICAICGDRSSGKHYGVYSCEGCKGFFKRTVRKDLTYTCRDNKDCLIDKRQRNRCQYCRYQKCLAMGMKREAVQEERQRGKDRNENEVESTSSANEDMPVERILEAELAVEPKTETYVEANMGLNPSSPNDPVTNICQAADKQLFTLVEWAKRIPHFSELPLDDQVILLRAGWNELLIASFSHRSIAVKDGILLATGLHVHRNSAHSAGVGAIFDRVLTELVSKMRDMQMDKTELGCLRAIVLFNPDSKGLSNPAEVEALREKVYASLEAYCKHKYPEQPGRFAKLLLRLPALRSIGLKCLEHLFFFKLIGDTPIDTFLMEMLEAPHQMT
Sequence of Thyroid hormone receptor beta (Homo sapiens) (P10828 whole entry, looked up): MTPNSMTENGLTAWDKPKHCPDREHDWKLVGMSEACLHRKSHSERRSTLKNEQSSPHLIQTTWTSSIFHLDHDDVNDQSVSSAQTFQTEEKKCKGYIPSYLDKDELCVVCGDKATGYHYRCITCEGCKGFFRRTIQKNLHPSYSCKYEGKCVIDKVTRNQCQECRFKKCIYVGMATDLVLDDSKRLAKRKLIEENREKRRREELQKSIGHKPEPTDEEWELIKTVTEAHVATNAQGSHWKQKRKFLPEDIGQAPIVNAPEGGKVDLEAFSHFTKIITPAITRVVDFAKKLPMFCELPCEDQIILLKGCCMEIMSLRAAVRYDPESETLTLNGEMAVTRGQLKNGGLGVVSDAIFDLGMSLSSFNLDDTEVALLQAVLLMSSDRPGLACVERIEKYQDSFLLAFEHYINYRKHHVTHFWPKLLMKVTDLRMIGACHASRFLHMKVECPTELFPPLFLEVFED
Sequence of Androgen receptor (Homo sapiens) (P10275 whole entry, looked up): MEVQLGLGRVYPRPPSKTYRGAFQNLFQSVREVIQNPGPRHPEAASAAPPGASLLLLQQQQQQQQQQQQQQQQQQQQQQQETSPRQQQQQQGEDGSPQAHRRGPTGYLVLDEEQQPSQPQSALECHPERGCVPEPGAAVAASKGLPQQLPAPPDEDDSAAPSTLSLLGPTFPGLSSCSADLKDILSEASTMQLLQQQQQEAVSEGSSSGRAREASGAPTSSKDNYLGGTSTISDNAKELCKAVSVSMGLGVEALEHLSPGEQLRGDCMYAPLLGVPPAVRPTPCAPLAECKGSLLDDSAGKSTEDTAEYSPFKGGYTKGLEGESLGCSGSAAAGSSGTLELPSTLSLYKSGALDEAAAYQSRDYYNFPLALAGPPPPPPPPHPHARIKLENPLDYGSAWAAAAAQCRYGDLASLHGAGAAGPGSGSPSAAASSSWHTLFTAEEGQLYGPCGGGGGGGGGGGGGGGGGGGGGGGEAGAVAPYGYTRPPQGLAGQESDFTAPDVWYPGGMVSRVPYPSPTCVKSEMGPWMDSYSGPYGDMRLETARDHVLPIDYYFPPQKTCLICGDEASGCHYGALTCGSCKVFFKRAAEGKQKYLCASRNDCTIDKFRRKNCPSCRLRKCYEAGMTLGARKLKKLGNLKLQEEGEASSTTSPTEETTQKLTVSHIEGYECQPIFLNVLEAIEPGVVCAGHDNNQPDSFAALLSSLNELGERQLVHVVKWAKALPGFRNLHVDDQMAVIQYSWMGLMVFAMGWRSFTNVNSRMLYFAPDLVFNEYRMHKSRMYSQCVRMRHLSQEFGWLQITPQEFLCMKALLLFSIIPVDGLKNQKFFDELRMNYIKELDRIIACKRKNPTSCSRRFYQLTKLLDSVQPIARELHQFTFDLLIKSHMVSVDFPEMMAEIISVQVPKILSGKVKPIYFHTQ
Sequence of Bile acid receptor (Homo sapiens) (Q96RI1 whole entry, looked up): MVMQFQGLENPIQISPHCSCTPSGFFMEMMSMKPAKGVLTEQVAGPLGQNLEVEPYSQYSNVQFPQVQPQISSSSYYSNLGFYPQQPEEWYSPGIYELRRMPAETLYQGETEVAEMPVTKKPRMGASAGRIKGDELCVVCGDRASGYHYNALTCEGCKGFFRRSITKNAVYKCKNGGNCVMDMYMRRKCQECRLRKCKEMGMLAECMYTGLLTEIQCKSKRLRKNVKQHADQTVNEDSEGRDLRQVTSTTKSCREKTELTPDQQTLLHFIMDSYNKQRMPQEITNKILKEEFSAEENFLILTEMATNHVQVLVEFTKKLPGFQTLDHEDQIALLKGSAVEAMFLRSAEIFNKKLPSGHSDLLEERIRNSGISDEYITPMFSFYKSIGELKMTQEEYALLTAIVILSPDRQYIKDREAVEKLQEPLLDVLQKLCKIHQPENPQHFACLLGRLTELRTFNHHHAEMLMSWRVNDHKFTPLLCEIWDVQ
Sequence of Vitamin D3 receptor (Homo sapiens) (P11473 whole entry, looked up): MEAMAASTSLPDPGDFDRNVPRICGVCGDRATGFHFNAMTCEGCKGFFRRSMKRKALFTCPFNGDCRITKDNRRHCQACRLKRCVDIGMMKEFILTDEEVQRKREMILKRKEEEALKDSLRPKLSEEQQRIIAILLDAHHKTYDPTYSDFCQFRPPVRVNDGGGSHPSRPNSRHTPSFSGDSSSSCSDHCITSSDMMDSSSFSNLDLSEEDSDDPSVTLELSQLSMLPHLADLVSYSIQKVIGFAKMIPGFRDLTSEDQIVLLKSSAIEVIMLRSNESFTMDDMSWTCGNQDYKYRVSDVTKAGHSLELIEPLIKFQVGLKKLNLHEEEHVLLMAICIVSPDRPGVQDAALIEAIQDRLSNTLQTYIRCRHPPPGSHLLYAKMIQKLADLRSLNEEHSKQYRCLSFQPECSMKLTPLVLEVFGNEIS
Sequence of Peroxisome proliferator-activated receptor gamma (Homo sapiens) (P37231 whole entry, looked up): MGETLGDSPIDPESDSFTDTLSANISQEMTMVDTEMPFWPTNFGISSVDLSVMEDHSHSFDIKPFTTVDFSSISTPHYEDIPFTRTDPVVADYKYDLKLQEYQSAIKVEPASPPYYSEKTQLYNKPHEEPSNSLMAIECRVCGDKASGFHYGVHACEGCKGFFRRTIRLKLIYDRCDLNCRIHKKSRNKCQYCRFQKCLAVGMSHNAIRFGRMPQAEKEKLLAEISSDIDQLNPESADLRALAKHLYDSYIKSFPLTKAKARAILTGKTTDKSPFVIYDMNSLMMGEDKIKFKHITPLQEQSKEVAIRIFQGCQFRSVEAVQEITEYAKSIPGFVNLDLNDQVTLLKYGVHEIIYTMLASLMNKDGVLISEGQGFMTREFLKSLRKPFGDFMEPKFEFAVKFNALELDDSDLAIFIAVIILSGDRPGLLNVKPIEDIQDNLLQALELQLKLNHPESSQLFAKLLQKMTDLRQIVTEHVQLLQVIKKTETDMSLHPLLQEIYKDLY
Sequence of Estrogen receptor (Homo sapiens) (P03372 whole entry, looked up): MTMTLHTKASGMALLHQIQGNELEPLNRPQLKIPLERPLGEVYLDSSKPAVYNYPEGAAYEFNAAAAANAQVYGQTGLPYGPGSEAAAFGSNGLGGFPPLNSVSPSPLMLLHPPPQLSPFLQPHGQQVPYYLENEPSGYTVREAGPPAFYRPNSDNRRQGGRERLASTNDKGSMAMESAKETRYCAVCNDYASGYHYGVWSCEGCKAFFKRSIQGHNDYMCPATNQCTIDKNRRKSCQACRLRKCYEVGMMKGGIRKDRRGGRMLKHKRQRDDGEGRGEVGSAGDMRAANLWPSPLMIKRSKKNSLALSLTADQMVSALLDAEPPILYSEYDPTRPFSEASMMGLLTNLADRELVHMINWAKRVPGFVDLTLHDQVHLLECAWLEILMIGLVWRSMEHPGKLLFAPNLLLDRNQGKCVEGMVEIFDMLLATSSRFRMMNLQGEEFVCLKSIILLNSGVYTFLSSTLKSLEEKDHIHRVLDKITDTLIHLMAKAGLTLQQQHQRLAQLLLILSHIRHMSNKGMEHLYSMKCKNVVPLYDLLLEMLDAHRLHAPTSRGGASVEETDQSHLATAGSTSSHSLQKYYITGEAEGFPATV

SMILES	Potency [1]	Potency [2]	Potency [3]	outcome [4]	max response [5]	Potency [6]	outcome [7]	outcome [8]	activation [9]	Potency [10]	outcome [11]	max response [12]	Potency [13]	outcome [14]	outcome [15]	activation [16]
O=[N+]([O-])c1c2ccccc2cc2ccccc12	inactive	31.6 µM (active)	inactive	inactive	3.63%	inactive	inactive	–	–	–	–	–	–	–	–	–
C1CCC(NC2CCCCC2)CC1	inactive	inactive	inactive	inactive	-15% and -1.01% and -0.218%	inactive	inactive	inactive	3.43% (inactive) and -1% (inactive) and -4.74% (inactive)	inactive	inactive	10% and 0.455%	inactive	inactive	–	–
CCOCCOC(C)=O	inactive	inactive	inactive	inactive	-8.15%	inactive	–	inactive	-2.6% (inactive)	inactive	inactive	–	–	inactive	–	–
Nc1ccc([N+](=O)[O-])cc1O	–	–	–	–	–	–	–	–	–	–	inactive	–	–	–	inactive	–
Nc1ccc([N+](=O)[O-])cc1	–	–	inactive	inactive	6.91%	inactive	inactive	–	0.519% (inactive)	–	–	–	–	inactive	inactive	7.63% (inactive)
O=C(Nc1ccccc1-c1ccc(Cl)cc1)c1cccnc1Cl	inactive	–	inactive	inactive	–	–	inactive	inactive	-16.1% (inactive)	inactive	inactive	–	–	inactive	–	–
OCCCBr	inactive	inactive	inactive	inactive	-10.8%	inactive	inactive	inactive	-1.2% (inactive)	inactive	–	–	–	inactive	–	–
c1ccc2occc2c1	inactive	inactive	–	–	–	–	–	inactive	–	–	–	–	–	–	–	–
C=CC(=O)NCNC(=O)C=C	inactive	inactive	inactive	inactive	1.23% and 0.699%	inactive	–	inactive	4.39% (inactive) and -21.1% (inactive)	inactive	inactive	-23.6%	inactive	inactive	–	20.4% (inactive) and 9.02% (inactive)
O=S(=O)(c1ccc(Cl)cc1)c1ccc(Cl)cc1	inactive	–	inactive	inactive	-4.56% and -1.98%	inactive	inactive	inactive	-2.41% (inactive) and 8.97% (inactive)	inactive	inactive	-8.84% and -18.1% and 9.46%	inactive	inactive	–	–
O=S(=O)(O)C(F)(F)C(F)(F)C(F)(F)C(F)(F)F	inactive	inactive	inactive	inactive	–	–	inactive	–	0.888% (inactive)	inactive	inactive	48.3% and 16.2%	inactive	inactive	–	–
CCOP(=O)(NC(C)C)Oc1ccc(SC)c(C)c1 (stereo unspecified)	–	inactive and 44.7 µM (active)	inactive	inactive	8.26%	inactive	–	–	3.01% (inactive) and -4.29% (inactive)	–	inactive	97.8%	inactive	inactive	inactive	2.45% (inactive) and -12.7% (inactive)
COC(C)(C)CCCC(C)C/C=C/C(C)=C/C(=O)OC(C)C (stereo unspecified)	–	–	–	–	13.2%	inactive	inactive	–	–	–	–	–	–	inactive	–	-13.7% (inactive) and -1.74% (inactive)
COc1nn(CSP(=S)(OC)OC)c(=O)s1	–	–	inactive	inactive	–	–	inactive	inactive	12.2% (inactive)	inactive	inactive	–	–	–	inactive	–
Nc1ccc(Sc2ccc(N)cc2)cc1	inactive	inactive	inactive	inactive	14.5% and 0.308%	inactive	inactive	–	8.24% (inactive) and -4.53% (inactive)	inactive	inactive	–	–	inactive	inactive	–
c1cc2ccc3cccc4ccc(c1)c2c34	inactive	inactive	inactive	inactive	-6.58% and -8.62%	inactive	inactive	inactive	1.46% (inactive) and -7.46% (inactive)	inactive	inactive	50.8% and 2.37%	inactive	inactive	–	11.6% (inactive) and 8.44% (inactive)
O=[N+]([O-])/N=C1\NCCN1Cc1ccc(Cl)nc1	inactive	inactive	inactive	–	-17.3%	inactive	inactive	inactive	6.65% (inactive)	inactive	–	–	–	inactive	inactive	8.09% (inactive)
CCCCCCCCc1ccc(O)cc1	–	inactive	inactive	inactive	-5.76% and -13.1%	inactive	inactive	–	0.354% (inactive) and -8.06% (inactive)	–	inactive	-43.1% and -32.6%	inactive	inactive	–	-7.85% (inactive) and -15.7% (inactive)
Nc1ccc(Cl)cc1N	–	–	inactive	inactive	13.9%	inactive	inactive	–	0.0302% (inactive) and -3.42% (inactive)	inactive	–	–	–	inactive	inactive	-2.06% (inactive)
CC(C)(c1ccc(O)cc1)c1ccc(O)cc1	–	inactive	–	–	0.616% and 8.18%	inactive	–	–	–	–	inactive	–	–	–	–	-6.96% (inactive)
O=C(O)COc1ccccc1	inactive	–	inactive	inactive	–	–	inactive	inactive	-4.12% (inactive)	inactive	inactive	43.8%	inactive	inactive	–	–
